{"source": "PubChem BioAssay AID1063", "about": "(University of Pittsburgh Molecular Library Screening Center, 2008)", "note": "In all, about 200,000 compounds went through this assay and about 18,000 (9%) were called active. The full list was thinned out, with actives kept by preference. Unmarked numbers belong to inactive results. Cut-off read from the data, not from the text of the source: active = inhibition above about 50%; inactive = the rest."}
{"assay": "antileishmanial activity against promastigotes – primary screen (AID 1063);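 note: promastigotes grown with compound for 44 hours at 28 °C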", "details": "Leishmania major promastigotes, resazurin fluorescence viability; at 10 µM; stronger effect = higher value"}
{"smiles": "CCCc1[nH]nc2c1C(c1ccc(OC(=O)c3ccco3)cc1)C(C#N)=C(N)O2", "note": "(stereo not given)", "inhibition": "15.8%"}
{"smiles": "COc1ccc(C/C(N)=N/OC(=O)c2ccco2)cc1OC", "inhibition": "-5.88%"}
{"smiles": "COc1cc(C)c(Cl)cc1S(=O)(=O)n1ccnc1", "inhibition": "80.5% (active)"}
{"smiles": "O=C(c1ccc2c(c1)N(Cc1ccc(F)cc1)C(=O)c1ccccc1S2(=O)=O)N1CCN(c2ccccn2)CC1", "inhibition": "97% (active)"}
{"smiles": "CC(C)(C)NC(=O)Cn1cnc2cc([N+](=O)[O-])ccc2c1=O", "inhibition": "3.94%"}
{"smiles": "COCCNC(=O)CCCn1c(=O)c2ccccc2n(Cc2cccc([N+](=O)[O-])c2)c1=O", "inhibition": "4.7%"}
{"smiles": "CCOC(=O)N1CCN(CCC(=O)Nc2cc(OC)ccc2OC)CC1", "inhibition": "-3.46%"}
{"smiles": "COc1ccc(CCn2c(=N)c(C(=O)NCc3ccco3)cc3c(=O)n4cccc(C)c4nc32)cc1", "inhibition": "67.1% (active)"}
{"smiles": "CCCCOc1ccc(C(C)(O)CCN2CCOCC2)cc1", "note": "(stereo not given)", "inhibition": "67.4% (active)"}
{"smiles": "C=CCn1c(N)c(S(=O)(=O)c2cccs2)c2nc3ccccc3nc21", "inhibition": "4.67%"}
{"smiles": "CCCCN(C)CCNC(=O)CSCc1ccc(C)cc1", "inhibition": "35.7%"}
{"smiles": "COc1ccccc1N(C(=O)Cn1nnc2ccccc21)C(C(=O)NCc1ccco1)c1ccc(C)o1", "note": "(stereo not given)", "inhibition": "-2.13%"}
{"smiles": "O=C(CSc1cccc[n+]1[O-])c1ccc(-c2ccccc2)cc1", "inhibition": "-8.44%"}
{"smiles": "CCOC(=O)c1ccc(NC(=O)C2CC(=O)Nc3nc4ccccc4n32)cc1", "note": "(stereo not given)", "inhibition": "-4.72%"}
{"smiles": "COc1cccc(/C=N/Nc2cc(C)nc(-c3ccccc3O)n2)c1O", "inhibition": "71.2% (active)"}
{"smiles": "Cc1cc2ccccc2n1CCC(=O)O", "inhibition": "-7.95%"}
{"smiles": "COc1ccc(CCNC(=O)CSc2nnc3ccc(-c4ccncc4)nn23)cc1", "inhibition": "-2.23%"}
{"smiles": "CNS(=O)(=O)c1ccc(NC(=O)C2CC(=O)N(c3ccc(Cl)cc3)C2)cc1", "note": "(stereo not given)", "inhibition": "13.6%"}
{"smiles": "COc1ccc(N2CCN(C(=S)Nc3ccc(S(N)(=O)=O)cc3)CC2)cc1", "inhibition": "-7.62%"}
{"smiles": "COC(C(=O)Nc1ccc(S(=O)(=O)Nc2ccc(C)c(C)c2)cc1)c1ccccc1", "note": "(stereo not given)", "inhibition": "56.7% (active)"}
{"smiles": "CC1(C)CC(=O)c2cnc3nc4ccccc4n3c2C1", "inhibition": "0.4%"}
{"smiles": "COc1ccccc1/C=C/CN1CCC(CO)(Cc2ccccc2)CC1", "inhibition": "32.1%"}
{"smiles": "CC(=O)NC1=NN(C(C)=O)C(C)(CCS(=O)(=O)c2ccc(Cl)c(Cl)c2)S1", "note": "(stereo not given)", "inhibition": "-0.49%"}
{"smiles": "Cn1cnnc1SCC(=O)NNC(=O)COc1ccc(Br)cc1", "inhibition": "-4.37%"}
{"smiles": "CCc1ccc(C(=O)OCC(=O)NCC(F)(F)F)cc1", "inhibition": "4.83%"}
{"smiles": "Cn1c(-c2sc3cc(C(F)(F)F)cnc3c2-c2ccccc2)n[nH]c1=S", "inhibition": "84.1% (active)"}
{"smiles": "CN(C)CCN=c1cc(-c2ccccc2)oc2ccc(Cl)cc12", "inhibition": "63% (active)"}
{"smiles": "Cc1ccccc1N1CCN(CCCOc2ccc3c(C)cc(=O)oc3c2)CC1", "inhibition": "42.5%"}
{"smiles": "Cc1nc2ccccc2n1CC(=O)N/N=C/c1cccnc1", "inhibition": "-4.45%"}
{"smiles": "Cc1cccc(OCCC(=O)Nc2cc(S(=O)(=O)N3CCCCC3)ccc2N2CCOCC2)c1", "inhibition": "22%"}
{"smiles": "CC(C)C(=O)Nc1c(O)c2ccccc2[nH]c1=O", "inhibition": "-11.4%"}
{"smiles": "CC[N+]1(CC)CC2=Cc3ccccc3CC2C1", "note": "(stereo not given)", "inhibition": "-4.49%"}
{"smiles": "Cc1ccc(CN2CCN(Cc3cn(C)nc3-c3ccccc3)CC2CCO)o1", "note": "(stereo not given)", "inhibition": "-3.67%"}
{"smiles": "O=S1(=O)CCC(NC(=S)SCc2ccccc2Br)C1", "note": "(stereo not given)", "inhibition": "89.6% (active)"}
{"smiles": "CCN(c1ccccc1)S(=O)(=O)c1ccc2[nH]c(=O)[nH]c2c1", "inhibition": "-5.33%"}
{"smiles": "CN(Cc1cccc2ncccc12)C(=O)CC1C(=O)NCCN1Cc1ccc(F)cc1", "note": "(stereo not given)", "inhibition": "-8.65%"}
{"smiles": "CCOC(=O)CNC(=O)/C(=C\\c1ccc(F)cc1)NC(=O)c1ccccc1", "inhibition": "-2.16%"}
{"smiles": "COc1ccc(-c2cc(C)nc3nc(N)nn23)cc1", "inhibition": "0.56%"}
{"smiles": "O=C(CC1SCCNC1=O)Nc1ccc(Cl)cc1", "note": "(stereo not given)", "inhibition": "-5.68%"}
{"smiles": "CCOC(=O)c1c(C)nc(-c2ccccc2)nc1NC(=O)C(C)C", "inhibition": "14.1%"}
{"smiles": "COC(=O)c1c(NC(=O)CN2CCN(S(=O)(=O)c3ccccc3[N+](=O)[O-])CC2)sc2c1CCC(C)C2", "note": "(stereo not given)", "inhibition": "76.2% (active)"}
{"smiles": "O=[N+]([O-])c1cc(S(=O)(=O)CCCN2CCOCC2)ccc1F", "inhibition": "1.38%"}
{"smiles": "CCOC(=O)c1sc(-c2cccc([N+](=O)[O-])c2)cc1N", "inhibition": "4.06%"}
{"smiles": "CCCC(=O)C1CCN(Cc2ccccc2)CC1", "inhibition": "82.8% (active)"}
{"smiles": "CN(C)S(=O)(=O)c1cccc(NC(=O)COC(=O)/C=C/c2cccs2)c1", "inhibition": "-4.76%"}
{"smiles": "CCc1cc(CNC(=O)CC2C(=O)NCCN2CC2CCCCC2)on1", "note": "(stereo not given)", "inhibition": "-6.55%"}
{"smiles": "COC(=O)Nc1c(C)n(C)n(-c2ccccc2)c1=O", "inhibition": "-8.78%"}
{"smiles": "C=CCN(CC=C)S(=O)(=O)c1ccc(C(=O)Nc2nc3c(s2)CCc2ccccc2-3)cc1", "inhibition": "25.3%"}
{"smiles": "C=CCn1c(CSc2nc3ccccc3s2)nnc1SCC(=O)NCc1ccco1", "inhibition": "-0.85%"}
{"smiles": "Cc1ccc(N(C(=O)Cc2cccs2)C2C=CS(=O)(=O)C2)cc1Cl", "note": "(stereo not given)", "inhibition": "3.36%"}
{"smiles": "CC(C)C(=O)NC(NC(=S)NC1CCS(=O)(=O)C1)C(Cl)(Cl)Cl", "note": "(stereo not given)", "inhibition": "-3.47%"}
{"smiles": "Cc1nc2ccc(C(=O)N3CCN(c4ccccc4)CC3)cc2s1", "inhibition": "-9.02%"}
{"smiles": "Cc1cccc(-n2cnc(C(=O)Nc3cccnc3)c2)n1", "inhibition": "10.3%"}
{"smiles": "CNC(=S)N1N=C(c2ccccc2)CC1c1ccc(Br)cc1", "note": "(stereo not given)", "inhibition": "99.3% (active)"}
{"smiles": "CC(=O)Nc1ccc(S(=O)(=O)N2CCN(C3CCCCCCC3)CC2)cc1", "inhibition": "-3.65%"}
{"smiles": "COc1ccc(NC(=O)C(C)SCc2ccccc2)cc1", "note": "(stereo not given)", "inhibition": "-8.12%"}
{"smiles": "CCCC(=O)N1CCc2[nH]c3ccccc3c2C1", "inhibition": "-2.11%"}
{"smiles": "COc1ccc(/C=C/C(=O)c2ccc(OC)cc2O)cc1", "inhibition": "7.64%"}
{"smiles": "Cc1ccc(OCC(=O)Nc2ccc(S(=O)(=O)Nc3ccccn3)cc2)cc1", "inhibition": "-4.12%"}
{"smiles": "CCC1CO/C(=C(\\C(=C(Cl)Cl)N2CCOCC2)[N+](=O)[O-])N1", "note": "(stereo not given)", "inhibition": "-6.26%"}
{"smiles": "CN1CCC(OC(=O)COc2ccc(Cl)cc2Cl)CC1", "inhibition": "1.67%"}
{"smiles": "O=C(COc1ccc(Br)cc1F)NC1CCN(Cc2ccccc2)CC1", "inhibition": "93.2% (active)"}
{"smiles": "CC(C)CNC(=O)/C=C/C(=O)O", "inhibition": "1.32%"}
{"smiles": "O=C(CC1C(=O)NCCN1Cc1ccc(-c2ccccc2)cc1)NCC1CCOCC1", "note": "(stereo not given)", "inhibition": "2.89%"}
{"smiles": "Cc1cccc(N2C(=O)CC(SC(N)=Nc3ccccc3)C2=O)c1", "note": "(stereo not given)", "inhibition": "45.7%"}
